In PubChem BioAssay (Tox21):
Several values for one entry are separate records, joined by “and”; a condition that tells them apart may be missing. Equal entries are not always repeated. Results filed as inconclusive are left out. More than one record can exist for a structure, and the calls need not agree. Activity calls are given as the source filed them. Unless noted, the call rests on the fitted dose curve; in most records, active means well fitted curve in the direction sought with a large enough effect in the repeat runs; inconclusive means weak or mixed curves; inactive means no such curve, though single readings can be large; an effect the other way counts as inactive or inconclusive.

Columns and labels:
[1] = target: Retinoic acid receptor RXR-alpha (Homo sapiens) (UniProt P19793); assay: qHTS assay to identify small molecule agonists of the RXR signaling pathway (AID 1159527; calls by dose curve; further: nearly all actives have a fitted effect of over 35% in size)
Procedure, shortened: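 Fluorescence ratio readout (460 vs 530 nm) from GeneBLAzer RXR-alpha HEK 293T cells after 16 hr compound treatment; cells seeded 5 hr beforehand in low-serum, charcoal-stripped medium.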

[2] = qHTS assay to identify small molecule agonists of the RXR signaling pathway - cell viability counter screen (AID 1159529); further: nearly all actives have a fitted effect of over 50% in size; further: potency means the concentration at half of the fitted maximal effect
Procedure, shortened: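 Viability read-out for the RXR-alpha agonist qHTS: luminescent CellTiter-Glo signal after 30 min at RT. HEK 293T bla reporter cells, 2% charcoal-stripped FBS, 16 hr compound incubation; tetraoctyl ammonium bromide as cytotoxic control.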

[3] = qHTS assay to identify small molecule antagonists of the retinoid acid receptor (RAR) signaling pathway - cell viability counter screen (AID 1159551); further: nearly all actives have a fitted effect of over 35% in size; further: potency means the concentration at half of the fitted maximal effect
Procedure, shortened: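 In this counter screen, the RARE-luciferase line C3RL4 was exposed for 6 h at 37 C and 5% CO2 to compounds with retinol at 1 uM final. Cellular ATP, read by luminescence, served as the viability measure.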

[4] = qHTS assay to identify small molecule antagonists of the retinoic acid receptor (RAR) signaling pathway (AID 1159552; further: nearly all actives have a fitted effect of over 50% in size; further: potency means the concentration at half of the fitted maximal effect)
Procedure, shortened: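 Using a RARE-driven luciferase construct in C3RL4 cells, retinol at 1 uM final provided the agonist stimulus while compounds were co-applied. After 6 hours at 37 C, luminescence was recorded to flag inhibitors of retinol signaling.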

[5] = qHTS assay to identify small molecule agonists of the retinoic acid receptor (RAR) signaling pathway (AID 1159553); further: potency means the concentration at half of the fitted maximal effect
Procedure, shortened: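 In this cell-based screen, 1,000 C3RL4 cells per well were cultured overnight, dosed with test chemicals in DMSO for 6 hr, and assessed for RARE luciferase luminescence.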

[6] = qHTS assay to identify small molecule antagonists of the estrogen related receptor (ERR) signaling pathway - cell viability counter screen (AID 1224818); further: series mostly up to about 46 µM
Procedure, shortened: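 Viability of ERR cells, CellTiter-Fluor fluorescence; 17.5 h compound exposure at 37 C, DMSO vehicle; 30 min reagent incubation at 37 C/5% CO2.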

[7] = qHTS assay to identify small molecule antagonists of the estrogen related receptor (ERR) signaling pathway (AID 1224819; further: nearly all actives have a fitted effect of over 50% in size; further: potency means the concentration at half of the fitted maximal effect)
Procedure, shortened: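 Seed ERR cells 2,000/well; rest 6 h at 37 C/5% CO2; pin compounds in DMSO; incubate 18 h at 37 C; add One-Glo; wait 30 min at room temperature; measure luminescence.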

[8] = qHTS assay to identify small molecule agonists of the estrogen related receptor (ERR) signaling pathway (AID 1224820); further: potency means the concentration at half of the fitted maximal effect
Procedure, shortened: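 Luminescence readout (One-Glo, 30 min RT) from NTP-supplied ERR cell line exposed to compounds for 18 h at 37 C. Cells seeded 2,000 per well and pre-incubated 6 h before pin-tool compound transfer.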

[9] = test system: estrogen-related receptor alpha (ERRalpha) with PGC-1alpha coactivator, human; assay: qHTS assay to identify small molecule antagonists of the estrogen related receptor signaling pathway with the pleiotropic PPARgamma coactivator (PGC) (AID 1224821; calls by dose curve; further: nearly all actives have a fitted effect of over 50% in size; further: potency means the concentration at half of the fitted maximal effect)
Procedure, shortened: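 PGC/ERR reporter cells; 6 h pre-incubation 37 C/5% CO2; pin-tool compound in DMSO, 18 h 37 C; One-Glo added, 30 min RT; luminescence read. qHTS antagonist mode.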

[10] = qHTS assay to identify small molecule antagonists of the estrogen related receptor signaling pathway with the pleiotropic PPARgamma coactivator (PGC) cell viability counter screen (AID 1224822; further: series mostly up to about 46 µM)
Procedure, shortened: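 17.5 h compound treatment of PGC/ERR cells at 37 C; readout CellTiter-Fluor fluorescence; run alongside the PGC/ERR antagonist screen to flag cytotoxic compounds.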

Measured: Potency

Sequence of Retinoic acid receptor RXR-alpha (Homo sapiens) (P19793 whole entry, looked up): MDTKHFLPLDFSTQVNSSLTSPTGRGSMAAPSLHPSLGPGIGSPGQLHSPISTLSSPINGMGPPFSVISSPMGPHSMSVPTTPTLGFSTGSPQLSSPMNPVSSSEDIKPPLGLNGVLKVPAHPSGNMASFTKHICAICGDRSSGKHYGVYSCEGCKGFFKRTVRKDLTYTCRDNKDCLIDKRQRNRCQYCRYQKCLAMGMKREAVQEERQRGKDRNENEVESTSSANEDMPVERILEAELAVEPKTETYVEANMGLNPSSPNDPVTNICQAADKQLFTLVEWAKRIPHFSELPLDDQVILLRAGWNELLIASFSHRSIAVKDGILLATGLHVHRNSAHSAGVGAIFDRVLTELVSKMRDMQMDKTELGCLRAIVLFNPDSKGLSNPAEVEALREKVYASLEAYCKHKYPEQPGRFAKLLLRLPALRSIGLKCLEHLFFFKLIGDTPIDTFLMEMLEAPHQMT

NCCNCCNCCNCCN
inactive: [1] | [2] | [3]

O=C1CCCCC1
inactive: [1] | [2] | [3]

CCCCC(CC)COC(=O)CCCCCCCC(=O)OCC(CC)CCCC (stereo not given)
inactive: [1] | [2] | [3]

O=C(c1cc(O)c(O)c(O)c1)c1ccc(O)c(O)c1O
inactive: [1] | [2] | [3] | [4] | [5]

CCCCOCCOCCOC(=O)CCCCC(=O)OCCOCCOCCCC
inactive: [1] | [2] | [3] | [4] | [5]

OCC#CCO
inactive: [1] | [2] | [3] | [4] | [5]

O=C(O)c1cc(-c2ccccc2)nc2ccccc12
not listed: [5]
inactive: all other assays above

CC(C)(C)C1CCC(O)CC1 (stereo not given)
inactive: [1] | [2] | [3] | [4] | [5]

CCCCCCCCCCCCN
21.9 µM (active) and inactive: [2]
inactive: [1]
inactive and 68.6 µM (active): [3]

ClC1=C(Cl)C(Cl)(Cl)C(Cl)=C1Cl
inactive: [1] | [2] | [3] | [4]
inactive and 68.6 µM (active): [5]

O=S(=O)(O)CCS
inactive: [1] | [2] | [3]

Oc1c(Cl)cc(Cl)c(Cl)c1Cl
inactive: [1] | [3] | [4] | [5]
active: [2] 15.2 µM and 13.8 µM

CC(C)(C)C(=O)C1C(=O)c2ccccc2C1=O
inactive: [1] | [2] | [3] | [4] | [5]

CC1Cc2ccccc2N1NC(=O)c1ccc(Cl)c(S(N)(=O)=O)c1 (stereo not given)
inactive: [1] | [2] | [3] | [4] | [5]

O=S(=O)(O)c1cc(S(=O)(=O)O)c2c(N=Nc3ccccc3)c(O)ccc2c1
inactive: [1] | [2] | [3]

CC[Si](OC(C)=O)(OC(C)=O)OC(C)=O
inactive: [1] | [2] | [3]

C=C(C)C(=O)OCCCCCCCCCCCC
inactive: [1] | [2] | [3] | [5]

O=[N+]([O-])c1cccc(Cl)c1
inactive: [1] | [2] | [3] | [4] | [5]

C=C(C)C(=O)OCCC[Si](OC)(OC)OC
inactive: [1] | [2] | [3] | [4] | [5]

CS(=O)(=O)c1ccc([C@@H](O)[C@@H](CO)NC(=O)C(Cl)Cl)cc1
inactive: [1] | [2] | [3]

CCCCCCOC(C)=O
inactive: [1] | [2] | [3]

CC1CC(OC(=O)c2ccccc2O)CC(C)(C)C1 (stereo not given)
inactive: [1] | [2] | [3] | [4] | [5]

O=C(Cl)c1c(Cl)c(Cl)c(C(=O)Cl)c(Cl)c1Cl
inactive: [1] | [2] | [3] | [4] | [5]

CCCCCCCCC
inactive: [1] | [2] | [3]

NS(=O)(=O)c1cc2c(cc1Cl)NC=NS2(=O)=O
inactive: [6] | [10]

CC1=C(CC(=O)O)c2cc(F)ccc2/C1=C\c1ccc(S(C)=O)cc1 (stereo not given)
inactive: [2] | [3] | [6] | [10]

CCCCCCC(C)(C)S
inactive: [2] | [3] | [5]

CC(=O)[C@@]1(O)CC[C@H]2[C@@H]3CCC4=CC(=O)CC[C@]4(C)[C@H]3CC[C@@]21C
inactive: [2] | [3] | [4] | [5] | [6] | [10]

Cc1cc(Cc2ccc(N)c(C)c2)ccc1N
inactive: [2] | [3] | [5]

O=C1O[C@H](CO)[C@@H](O)[C@H](O)[C@H]1O
inactive: [2] | [3] | [5]

OC[C@@H](O)[C@@H](O)[C@H](O)[C@@H](O)CO
inactive: [2] | [3] | [5]

C=C(C)C(=O)OCCCCCC
inactive: [2] | [3] | [4] | [5]

CC(C)NCC(O)COc1cccc2ccccc12 (stereo not given)
inactive: [2] | [3] | [4] | [5] | [6] | [10]

NCCc1ccc(O)c(O)c1
inactive: [2] | [3] | [6]

CC#C[C@]1(O)CC[C@H]2[C@@H]3CCC4=CC(=O)CCC4=C3[C@@H](c3ccc(N(C)C)cc3)C[C@@]21C
inactive: [2] | [3] | [6] | [8]
active: [4] 27.3 µM and 26.6 µM | [7] 22 µM | [9] 21.1 µM

Cc1ccc(N)c(S(=O)(=O)O)c1
inactive: [2] | [3] | [5]

CCCCOCCO
inactive: [2] | [3] | [4] | [5]

C=C1CC[C@H](O)CC1=C/C=C1\CCC[C@]2(C)[C@@H]([C@H](C)/C=C/[C@H](C)C(C)C)CC[C@@H]12
inactive: [3]
active: [2] 24.5 µM | [5] 61.1 µM

CCCCC(CC)COC(=O)/C=C\C(=O)OCC(CC)CCCC (stereo not given)
inactive: [2] | [3] | [5]

CC(C)Cc1ccccc1
inactive: [2] | [3] | [5]

CC1=CC[C@H]2C[C@@H]1C2(C)C
inactive: [2] | [3] | [5]

O=C(Oc1ccccc1)c1ccc(O)cc1
inactive: [2] | [3]
active: [5] 19.4 µM and 30.6 µM

O=C(c1ccc(O)cc1)c1ccc(O)cc1O
inactive: [4] | [5]

Oc1ccc(OCc2ccccc2)cc1
4.24 µM (active) and inactive: [5]
inactive: [2] | [3]

OCC1CCCO1 (stereo not given)
inactive: [2] | [3] | [5]

CC1=C(/C=C/C(C)=C/C=C/C(C)=C/CO)C(C)(C)CCC1
inactive: [2] | [3] | [4]
active: [5] 13.9 µM and 32.3 µM

CC1(C)O[C@@H]2C[C@H]3[C@@H]4C[C@H](F)C5=CC(=O)CC[C@]5(C)[C@H]4[C@@H](O)C[C@]3(C)[C@]2(C(=O)CO)O1
inactive: [2] | [3] | [4] | [5]

CC(=O)Nc1ccc(C(=O)O)cc1
inactive: [2] | [3] | [5]

O=c1c(-c2ccc(O)cc2)coc2cc(O)ccc12
active: [5] 2.41 µM and 12.2 µM | [8] 15.5 µM
not listed: [1]
inactive: all other assays above

CS(=O)(=O)Nc1ccc([N+](=O)[O-])cc1Oc1ccccc1
inactive: [2] | [3] | [8] | [10]

CN(C)c1cccc(O)c1
inactive: [2] | [3]
inactive and 34.4 µM (active): [5]

Cc1cc(NS(=O)(=O)c2ccc(N)cc2)no1
inactive: [2] | [3] | [5]

CC(C)(N=C=O)c1cccc(C(C)(C)N=C=O)c1
inactive: [2] | [3] | [5]

CCCCNC(N)=O
inactive: [2] | [3] | [5]

CC(C)(CO)COC(=O)C(C)(C)CO
inactive: [2] | [3] | [4] | [5]

OC[C@@H](O)[C@H](O)[C@H](O)[C@@H](O)CO
inactive: [2] | [3] | [4] | [5]

O=[N+]([O-])C(CO)(CO)CO
inactive: [2] | [3] | [4] | [5]

CCc1ccc(O)cc1
inactive: [2] | [3] | [5]

CCC(C)C=O (stereo not given)
inactive: [2] | [3] | [5]

S=c1nc[nH]c2nc[nH]c12
active: [2] 3.01 µM
inactive: [4] | [5]

CN(C)c1ccc(C(=N)c2ccc(N(C)C)cc2)cc1
inactive: [2]
active: [5] 41.6 µM

CCCCC(CC)COC(C)=O (stereo not given)
inactive: [2] | [3] | [5]

Oc1ccc2ccccc2c1N=Nc1ccccc1
active: [5] 12.2 µM
inactive: [3]

COC(=O)c1ccccc1O
inactive: [3] | [4] | [5]
43.8 µM (active) and inactive: [2]
